Screening results from PubChem BioAssay.
Rows were chosen to be rich in hits. Some 3% of all compounds tested hit in one or more screens of this group.
TRb SRC2 PPI: TRbeta-SRC2 interaction inhibition; TRbeta-SRC2 peptide binding, fluorescence polarization; receptor liganded with 1 µM T3; AID 1469; P10828; 280,000 tested, 0.065% active; Potency, µM (series often up to 106 µM), inactives show at the highest dose activity change, negative = inhibition, actives largely listed as inhibitors;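 further: plate controls were bound peptide for no effect and peptide without receptor for full effect; nearly all actives have a fitted effect of over 50% in size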
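A fluorescence polarization screen tested compounds at multiple concentrations against complex formation between 0.6 uM TRb ligand-binding domain and 20 nM Texas Red SRC2 peptide, with 1 uM T3 present; readout after 5 hr.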
TR SRC2 fluor cs: Texas Red fluorescence interference in TRb-SRC2 counter-screen; 280,000 tested, 0.29% active; AID 1479; Potency, µM (highest dose often 106 µM), for inactives: top-dose fluorescence change, negative = quenching; TRb/SRC2 Texas Red total fluorescence interference; active means well fitted curve in either direction with a large enough effect; inconclusive means small, poorly fitted or top-dose-only effect
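Human TRb ligand-binding domain at 0.6 uM with 20 nM Texas Red SRC2 peptide in Tris buffer containing 1 uM T3 and 5% DMSO, incubated with compound 5 h at ambient temperature. Total fluorescence (555/632 nm) calculated as parallel + 2 × perpendicular.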
Tau fibril ThT: blocks human tau fibril formation measured by thioflavin T; P10636; recombinant tau K18 P301L, heparin-induced fibrillization, ThT fluorescence; Potency, µM (titrated, usually from 57.4 µM), for inactives: at the highest dose activity, negative = inhibition, usual class: inhibitors; 270,000 tested, 2.1% active; AID 1460; further: nearly all actives have a fitted effect of over 55% in size
Target sequence (P10636 561-689 P618L limits assumed): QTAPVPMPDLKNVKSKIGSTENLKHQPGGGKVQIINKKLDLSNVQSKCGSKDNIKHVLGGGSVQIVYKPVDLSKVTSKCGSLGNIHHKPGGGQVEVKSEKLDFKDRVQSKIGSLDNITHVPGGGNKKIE
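Heparin-induced fibrillization of the P301L-mutant K18 repeat-domain fragment of human tau was followed by ThT binding in quantitative high-throughput format.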
Tau fluor counter: counter-screen for tau fibril formation inhibitors. AID 1463. 280,000 tested, 0.93% active. tau K18 P301L (four-repeat tau fragment) Alexa594 fluorescence, heparin fibrillization. Potency, µM (highest dose often 57.7 µM), inactives show at the top dose activity change, negative = decrease; further: nearly all actives have a fitted effect of over 55% in size
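Human K18 P301L tau (15 uM unlabeled plus 0.24 uM Alexa 594-labeled, final) in 100 mM sodium acetate pH 7 was mixed with compound and 20 uM heparin and incubated 6 hr at 37 C.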
Tau fibril FP: inhibitors of human tau fibril formation; P10636; K18 P301L tau heparin fibrillization, Alexa594 FP, 6 h; Potency, µM (titrated, usually from 57.7 µM), for the others: at the highest dose activity, negative = inhibition, hits mostly inhibitors; 280,000 tested, 0.39% active; further: nearly all actives have a fitted effect of over 55% in size
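K18 P301L tau (15 uM unlabeled/0.24 uM Alexa 594-labeled, final) + compound + heparin 20 uM final; 100 mM NaOAc pH 7; 6 hr 37 C; ThT 30 uM final added, 1 hr RT; FP ex 555/em 632 nm.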
* hit, by the source's call; [ ] = another dose, or the depositor's remark. Unless noted, the call rests on the fitted dose curve; in most records, active means well fitted curve in the direction sought with a large enough effect; inconclusive means small, poorly fitted or top-dose-only effect, or another doubt; inactive means no such curve, though single readings can be large; an effect the other way counts as inactive or inconclusive. Unless noted, on the % scale 0 is the no-effect control and ±100 the full control effect; potency means the concentration at half of the fitted maximal effect.

Screening O=C(Nc1cc(C(=O)Nc2ccc(S(=O)(=O)O)cc2S(=O)(=O)O)cc(C(=O)Nc2ccc(S(=O)(=O)O)cc2S(=O)(=O)O)c1)Nc1cc(C(=O)Nc2ccc(S(=O)(=O)O)cc2S(=O)(=O)O)cc(C(=O)Nc2ccc(S(=O)(=O)O)cc2S(=O)(=O)O)c1 returned TRb SRC2 PPI -6%, TR SRC2 fluor cs -3%, Tau fibril ThT inconclusive, Tau fluor counter -6% and Tau fibril FP 14µM*.
Screening COC(=O)c1c(C)[nH]c(-c2csc(N)n2)c1C returned TRb SRC2 PPI 5%, TR SRC2 fluor cs 1%, Tau fibril ThT 25µM*, Tau fluor counter inconclusive and Tau fibril FP -13%.
Screening COc1cccc(/C=C/C(=O)Nc2ccc3[nH]c(=O)[nH]c3c2)c1 returned TRb SRC2 PPI 7%, TR SRC2 fluor cs -4%, Tau fibril ThT 2%, Tau fluor counter -8% and Tau fibril FP -1%.
`Cn1c(COc2ccc(Br)cc2)nnc1SC1CCc2ccccc2C1=O` (stereo unspecified) gave TRb SRC2 PPI -2%, TR SRC2 fluor cs inconclusive, Tau fibril ThT 32µM*, Tau fluor counter inconclusive and Tau fibril FP inconclusive.
`O=C(N/N=C/c1ccc(N2CCCCC2)o1)c1ccccc1` gave TRb SRC2 PPI 10%, TR SRC2 fluor cs -1%, Tau fibril ThT inconclusive, Tau fluor counter -3% and Tau fibril FP 2%.
Screening CC1=C(C(=O)NCc2ccccc2Cl)C2(CCCCCC2)OC1=O returned TRb SRC2 PPI 3%, TR SRC2 fluor cs 5%, Tau fibril ThT 2%, Tau fluor counter -6% and Tau fibril FP 7%.
`CC(C)(C)c1cc[n+](C2=C([O-])c3ccccc3C(=O)/C2=N\S(=O)(=O)c2cccs2)cc1` gave TRb SRC2 PPI 8%, TR SRC2 fluor cs -9%, Tau fibril ThT 18µM*, Tau fluor counter inconclusive and Tau fibril FP -9%.
Screening CCNC(=O)C1CCN(c2nc3ccccc3nc2C(F)(F)F)CC1 returned TRb SRC2 PPI 7%, TR SRC2 fluor cs 0%, Tau fibril ThT 11%, Tau fluor counter 0% and Tau fibril FP -1%.
Screening COc1ccc(NS(=O)(=O)c2ccc3[nH]c(=O)ccc3c2)cc1OC returned TRb SRC2 PPI -5%, TR SRC2 fluor cs 1%, Tau fibril ThT inconclusive, Tau fluor counter 8.9µM*[quencher] and Tau fibril FP -18%.
For CCc1nn2c(=O)cc(COC(=O)COc3ccc(OC)cc3)nc2s1 the results were TRb SRC2 PPI -3%, TR SRC2 fluor cs -9%, Tau fibril ThT -1%, Tau fluor counter -1% and Tau fibril FP 2%.
CCc1cc[n+](-c2nc([O-])sc2C=O)cc1 was read as TRb SRC2 PPI 3%, TR SRC2 fluor cs 1%, Tau fibril ThT inconclusive, Tau fluor counter -28% and Tau fibril FP inconclusive.
Cc1ccc(-c2cc(C(=O)N/N=C/c3c[nH]c4ccccc34)[nH]n2)cc1 was read as TRb SRC2 PPI 0%, TR SRC2 fluor cs 0%, Tau fibril ThT inconclusive, Tau fluor counter 16µM*[quencher] and Tau fibril FP inconclusive.
For COC(=O)/C(=C\c1ccc(O)cc1)c1nc2ccccc2[nH]1 the results were TRb SRC2 PPI -1%, TR SRC2 fluor cs -1%, Tau fibril ThT inconclusive, Tau fluor counter -11% and Tau fibril FP 7%.
For CCc1ncc(/C=C2\C(=O)Nc3ccccc32)[nH]1 the results were TRb SRC2 PPI -3%, TR SRC2 fluor cs -4%, Tau fibril ThT 13µM*, Tau fluor counter -7% and Tau fibril FP -6%.
`O=C(Nc1ccccc1C(F)(F)F)N1CC=C(c2c[nH]c3ccccc23)CC1` gave TRb SRC2 PPI 1%, TR SRC2 fluor cs -5%, Tau fibril ThT inconclusive, Tau fluor counter 18µM*[quencher] and Tau fibril FP 14%.
For O=C1NC(=Nc2ccc(O)cc2)S/C1=C/c1ccco1 the results were TRb SRC2 PPI 3%, TR SRC2 fluor cs -8%, Tau fibril ThT inconclusive, Tau fluor counter inconclusive and Tau fibril FP -10%.
Screening COc1ccc(N2C(=O)C(Cl)=C(N3CCCC3)C2=O)cc1 returned TRb SRC2 PPI -1%, TR SRC2 fluor cs 0%, Tau fibril ThT inconclusive, Tau fluor counter -21% and Tau fibril FP inconclusive.
For CN(C)c1ccc(Nc2nc(N)c([N+](=O)[O-])c(N3CCOCC3)n2)cc1 the results were TRb SRC2 PPI 3%, TR SRC2 fluor cs -8%, Tau fibril ThT 16µM*, Tau fluor counter inconclusive and Tau fibril FP 7%.
Screening Nc1nonc1-c1nc2ccccc2n1CC(=O)N/N=C/c1ccc(-c2ccccc2C(=O)O)o1 returned TRb SRC2 PPI -4%, TR SRC2 fluor cs -2%, Tau fibril ThT 10%, Tau fluor counter 7% and Tau fibril FP -1%.
